# Laboratory results as given in paper PMC8384837, “Expanding the binding specificity for RNA recognition by a PUF domain”.
# Columns and labels:
# Test in all cases: yeast three-hybrid, YBZ-1, SC-Leu-His + 0.5 mM 3-AT, 4 days
# Conditions in all cases: tags: N-Gal4 AD-HA kept; label: inside an RPR1-promoter hybrid RNA with tandem MS2 sites; ssRNA
# PUM1 PUF domain R6-IYC = biological target: T1, PUM1 PUF domain R6-IYC (Homo sapiens, UniProt Q14671 828-1176, N1043I;Q1047C)
# T1 sequence: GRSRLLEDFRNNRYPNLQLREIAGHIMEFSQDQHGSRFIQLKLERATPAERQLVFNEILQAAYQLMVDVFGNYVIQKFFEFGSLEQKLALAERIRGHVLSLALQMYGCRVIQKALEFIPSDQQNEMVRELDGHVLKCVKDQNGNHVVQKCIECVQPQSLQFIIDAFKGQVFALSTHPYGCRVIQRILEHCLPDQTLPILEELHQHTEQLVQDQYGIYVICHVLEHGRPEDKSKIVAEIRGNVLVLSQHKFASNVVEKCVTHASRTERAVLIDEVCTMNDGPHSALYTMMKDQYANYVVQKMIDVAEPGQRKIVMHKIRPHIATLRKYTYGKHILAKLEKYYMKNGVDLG
# Procedure, shortened: (§1)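 Sequencing with Illumina followed PCR amplification of the repeat regions from transformants grown four days on SC-Leu (input) or SC-Leu-His + 0.5 mM 3-AT (selection). The transformants were strain YBZ-1 with a LexA–MS2 coat fusion and a HIS3 reporter, carrying Pumilio-1 PUF domain libraries and matching RNA elements. The interaction score is the log change in variant frequency from input to selection, computed in log2 with a pseudocount of 1 for absent variants.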
# PUM1 PUF domain R4-RVY = PUM1 PUF domain R4-RVY (Homo sapiens, UniProt Q14671 828-1176, N971R;H972V;Q975Y)
# Procedure, shortened: as §1
# PUM1 PUF domain R8-RWA = PUM1 PUF domain R8-RWA (Homo sapiens, UniProt Q14671 828-1176, N1122R;Y1123W;Q1126A)
# Procedure, shortened: as §1
# PUM1 PUF domain R5-FRN = PUM1 PUF domain R5-FRN (Homo sapiens, UniProt Q14671 828-1176, C1007F;Q1011N)
# Procedure, shortened: as §1
# PUM1 PUF domain R5-YRR = PUM1 PUF domain R5-YRR (Homo sapiens, UniProt Q14671 828-1176, C1007Y;Q1011R)
# Procedure, shortened: as §1
# PUM1 PUF domain R3-APS = PUM1 PUF domain R3-APS (Homo sapiens, UniProt Q14671 828-1176, C935A;R936P;Q939S)
# Procedure, shortened: as §1
# PUM1 PUF domain R8-KYR = PUM1 PUF domain R8-KYR (Homo sapiens, UniProt Q14671 828-1176, N1122K;Q1126R)
# Procedure, shortened: as §1
# PUM1 PUF domain R7-AVR = PUM1 PUF domain R7-AVR (Homo sapiens, UniProt Q14671 828-1176, S1079A;N1080V;E1083R)
# Procedure, shortened: as §1
# PUM1 PUF domain R7-KRE = PUM1 PUF domain R7-KRE (Homo sapiens, UniProt Q14671 828-1176, S1079K;N1080R)
# Procedure, shortened: as §1
# PUM1 PUF domain R5-RYL = PUM1 PUF domain R5-RYL (Homo sapiens, UniProt Q14671 828-1176, C1007R;R1008Y;Q1011L)
# Procedure, shortened: as §1
sequence,measurement,setting,value
GGCUAGAACUAGUGGAUCCCCCGGCGCCCGGCGGCUCGAGCCCGGGUAAGUGUAAAUAGUCUGCAUGCCGCCGGGCGCCAUGCCUGCAGGUCGACUCUAGAAAACAUG,binding signal,PUM1 PUF domain R6-IYC,3.57 log2 enrichment (interaction score)
same,binding signal,PUM1 PUF domain R4-RVY,5.94 log2 enrichment (interaction score)
same,binding signal,PUM1 PUF domain R8-RWA,4.01 log2 enrichment (interaction score)
same,binding signal,PUM1 PUF domain R5-FRN,1.74 log2 enrichment (interaction score)
same,binding signal,PUM1 PUF domain R5-YRR,1.76 log2 enrichment (interaction score)
same,binding signal,PUM1 PUF domain R3-APS,3.64 log2 enrichment (interaction score)
GGCUAGAACUAGUGGAUCCCCCGGCGCCCGGCGGCUCGAGCCCGGGUAAGUGUUAAUAGUCUGCAUGCCGCCGGGCGCCAUGCCUGCAGGUCGACUCUAGAAAACAUG,binding signal,PUM1 PUF domain R5-YRR,1.61 log2 enrichment (interaction score)
GGCUAGAACUAGUGGAUCCCCCGGCGCCCGGCGGCUCGAGCCCGGGUAAGCGUAAAUAGUCUGCAUGCCGCCGGGCGCCAUGCCUGCAGGUCGACUCUAGAAAACAUG,binding signal,PUM1 PUF domain R8-RWA,4.94 log2 enrichment (interaction score)
same,binding signal,PUM1 PUF domain R8-KYR,6.62 log2 enrichment (interaction score)
GGCUAGAACUAGUGGAUCCCCCGGCGCCCGGCGGCUCGAGCCCGGGUAAGUUUAAAUAGUCUGCAUGCCGCCGGGCGCCAUGCCUGCAGGUCGACUCUAGAAAACAUG,binding signal,PUM1 PUF domain R7-AVR,3.46 log2 enrichment (interaction score)
same,binding signal,PUM1 PUF domain R7-KRE,3.62 log2 enrichment (interaction score)
GGCUAGAACUAGUGGAUCCCCCGGCGCCCGGCGGCUCGAGCCCGGGUAAGUGUCAAUAGUCUGCAUGCCGCCGGGCGCCAUGCCUGCAGGUCGACUCUAGAAAACAUG,binding signal,PUM1 PUF domain R5-FRN,2.94 log2 enrichment (interaction score)
same,binding signal,PUM1 PUF domain R5-YRR,3.31 log2 enrichment (interaction score)
same,binding signal,PUM1 PUF domain R5-RYL,2.69 log2 enrichment (interaction score)
GGCUAGAACUAGUGGAUCCCCCGGCGCCCGGCGGCUCGAGCCCGGGUAAGUCUAAAUAGUCUGCAUGCCGCCGGGCGCCAUGCCUGCAGGUCGACUCUAGAAAACAUG,binding signal,PUM1 PUF domain R7-KRE,4.01 log2 enrichment (interaction score)
GGCUAGAACUAGUGGAUCCCCCGGCGCCCGGCGGCUCGAGCCCGGGUAAGUGUGAAUAGUCUGCAUGCCGCCGGGCGCCAUGCCUGCAGGUCGACUCUAGAAAACAUG,binding signal,PUM1 PUF domain R5-RYL,3.39 log2 enrichment (interaction score)
